Source: PubChem BioAssay (National Center for Advancing Translational Sciences (NCATS))
Only some compounds are listed: those with a hit (about 21% of all), similar ones and a draw of the others.
TDP1 cell CPT: growth inhibition of DT40 Tdp1-/-;hTDP1 cells with camptothecin (screen for TDP1 inhibitors); chicken DT40 Tdp1-/-;hTDP1 cells + 20 nM CPT, ATP luminescence, 48 h; Potency, µM (series often up to 46.2 µM), without a hit: top-dose activity change, negative = growth inhibition, usual class: inhibitors; hit rate 12% among 420,000; further: potency means the concentration at half of the fitted maximal effect; on the % scale 0 is the no-effect control and ±100 the full control effect; nearly all actives have a fitted effect of over 55% in size
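Chicken DT40 Tdp1-/- cells complemented with human TDP1, 400 cells/well, exposed to compounds plus 20 nM camptothecin for at least 48 h at 37 C; viability read as ATP content by CellTiter-Glo luminescence.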
D3 antag: antagonists of human D3 dopamine receptor | P35462 | D3R cells, DiscoveRx beta-arrestin luminescence, antagonist mode; stronger effect = lower value | max response, negative = inhibition, % | hit rate 2.5% among 360,000 | AID 652054; in the data active means max response below about -50%; inconclusive means no clear call, values can overlap the other calls; further: on the % scale 0 is the no-effect control and ±100 the full control effect
Target sequence (P35462 whole entry, looked up): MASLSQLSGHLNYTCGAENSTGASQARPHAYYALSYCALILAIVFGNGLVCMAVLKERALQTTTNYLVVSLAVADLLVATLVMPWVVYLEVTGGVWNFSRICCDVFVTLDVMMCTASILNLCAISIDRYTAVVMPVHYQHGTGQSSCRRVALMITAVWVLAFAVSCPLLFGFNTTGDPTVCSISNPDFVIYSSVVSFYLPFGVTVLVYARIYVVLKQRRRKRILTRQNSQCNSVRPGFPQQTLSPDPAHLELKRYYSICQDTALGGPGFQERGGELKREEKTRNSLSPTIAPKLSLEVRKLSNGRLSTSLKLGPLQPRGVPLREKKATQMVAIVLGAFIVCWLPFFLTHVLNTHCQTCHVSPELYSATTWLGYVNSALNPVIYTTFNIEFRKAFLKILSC
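Cells expressing the human receptor were seeded at 1500 cells/well, incubated overnight at 37 degrees C in 5% CO2, then exposed to library compounds with dopamine controls for 90 minutes at 37 degrees C before luminescent detection.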
D3 ag: agonists of human D3 dopamine receptor; D3R DiscoveRx beta-arrestin cells, luminescence, 90 min; max activation, %; hit rate 0.58% among 410,000; P35462; in the data active means max activation above about 30%; further: 0% is about no effect
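Cells at 1500/well, incubated overnight, then treated with pinned compounds (dopamine as control) for 90 min at 37 degrees C. DiscoveRx reagent added for 30 - 60 minutes at room temperature; luminescence read.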
IL1B secr inh: inflammasome signaling inhibition, IL-1 beta readout; THP-1 LPS/ATP IL-1B secretion, AlphaLISA, 16 h; stronger effect = lower value; activity change, % at 57.5 µM; hit rate 4.7% among 360,000; in the data active means activity change below about -50%; inconclusive means mostly about -30% to -49%; further: on the % scale 0 is the no-effect control and ±100 the full control effect
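Secreted IL-1B measured by AlphaLISA bead assay after 16 h compound exposure of THP-1 cells; compounds (final up to 57.5 uM) added 1 h before LPS (250 ng/mL) and ATP (1.25 mM) stimulation; lower signal means less secretion.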
TDP1 cell noCPT: qHTS for Inhibitors of human tyrosyl-DNA phosphodiesterase 1 (TDP1): qHTS in cells in absence of CPT. DT40 Tdp1-/- hTDP1 cells, no CPT, ATP luminescence, 48 h. Potency, µM (top dose mostly 46.2 µM), inactives show at the top dose activity change, negative = growth inhibition, actives largely listed as inhibitors. hit rate 15% among 420,000. AID 686978, 2013; further: potency means the concentration at half of the fitted maximal effect; on the % scale 0 is the no-effect control and ±100 the full control effect; nearly all actives have a fitted effect of over 55% in size
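Growth kinetics read by CellTiter-Glo luminescence after ≥48 hr at 37 °C. Cells: DT40 Tdp1-/- stably carrying human TDP1, 400 per well, compound exposure in the absence of CPT (DMSO vehicle).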
ClpP mod: qHTS Assay for Activators of ClpP; hit rate 1.9% among 340,000; Potency, µM (highest dose often 57.5 µM), for the others: at the highest dose activity change, negative = active; ATP-dependent Clp protease proteolytic subunit (Bacillus subtilis (strain 168)), P80244; purified B. subtilis ClpP, FRET peptide cleavage, 20 min; active means well fitted falling curve with a large enough effect; inconclusive means small, poorly fitted or top-dose-only effect; inactive means no such curve, though single readings can be large or run the other way; further: potency means the concentration at half of the fitted maximal effect; the source files actives as falling curves though it sought activators and does not explain the sign; nearly all actives have a fitted effect of over 65% in size
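ClpP 10 microg/mL final, pH 8 Tris/KCl buffer with BSA, glycerol, Tween-20; compound pinned in; FRET-FV substrate; RT 20 min; Ex320/Em430; ΔFRET vs ADEP 5.8 microM, DMSO, no enzyme.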
Starred values were filed as active, the others as inactive; ? = inconclusive; nt = not tested or not shown. Unless noted, the call rests on the fitted dose curve; in most records, active means well fitted inhibition curve with a large enough effect; inconclusive means small, poorly fitted or top-dose-only effect; inactive means flat fitted curve, though single readings scatter.

SMILES	TDP1 cell CPT	D3 antag	D3 ag	IL1B secr inh	TDP1 cell noCPT	ClpP mod
CNC(=S)Nc1cccc(-c2cnc3ccccc3n2)c1	?	-74*	-12	13	?	nt
CN1c2ccccc2-c2nc(SCC(=O)Nc3ccccc3)ncc2S1(=O)=O	?	nt	-18	nt	18µM*	4%
COCC(=O)N(C)c1nnc(-c2ccc([N+](=O)[O-])cc2)s1	-29%	1	6	-58*	2%	1%
CCOc1ccc(N2CC(NC(=O)/C=C\c3ccc4c(c3)OCO4)CC2=O)cc1 (configuration not stated)	-17%	nt	4	nt	2%	-12%
O=C(NCc1ccc(N2CCCC2=O)cc1)Nc1cccc(Cl)c1	-26%	15	0	-61*	?	-1%
CCc1ccc(OCC(=O)NCc2nc(-c3cccc(C)c3)no2)c(Br)c1	-29%	nt	-24	nt	-26%	-4%
CC1(C)Cc2nc3sc4c(N(CCO)CCO)ncnc4c3cc2CO1	-29%	9	-3	-2	?	14µM*
CCSc1nnc(NC(=O)[C@@H](NC(=O)c2cccc(C)c2)C(C)C)s1	-13%	5	-23	19	-18%	-1%
CC(C)=NOCC(=O)Nn1c(COc2ccccc2)nc2ccccc2c1=O	-9%	-10	7	0	7%	1%
S=C1NC[C@H](c2ccccc2)N1CCCCC1CCCCC1	?	0	-36	21	?	0%
O=C(COC(=O)c1c(F)cccc1Cl)NC(=O)Nc1ccc2c(c1)OCCO2	-11%	-2	-5	-19	-25%	3%
Cc1ccccc1CN1C(=O)C(C)Sc2ccc(-c3ccco3)cc21 (configuration not stated)	?	0	0	64	?	-7%
CCN(CCNC(=O)C1CCC(=O)N1Cc1ccc(C)cc1)c1ccccc1 (configuration not stated)	-19%	15	0	-1	-16%	-1%
CCc1ccccc1Nc1nn2c(=O)c3ccc(C(=O)NCc4cccs4)cc3nc2s1	?	nt	-14	nt	21µM*	4%
CCOC(=O)c1ccc(NC(=O)CSc2cc(-c3ccccc3)nc(C)n2)cc1	?	nt	2	nt	?	-4%
N#C/C(=C\c1ccc(Sc2ccc(Cl)cc2)o1)c1nc2ccccc2[nH]1	21µM*	25	15	0	13µM*	0%
CN(C(=O)c1cccc(NC(=O)Cc2ccc(NC(=O)C3CCCN(C(=O)c4ccccc4)C3)cc2)c1)C1CCCC1 (configuration not stated)	?	-2	-7	14	?	-1%
O=C1c2cc(F)ccc2-n2c1nc1ccccc1c2=O	0.21µM*	-5	-5	25	0.37µM*	nt
CC(C)(C)C(=O)NNC(=O)C1CC1(c1ccccc1)c1ccccc1 (configuration not stated)	-1%	19	45*	0	-6%	nt
c1ccc(-c2noc(CN3CCN(c4ccccc4)CC3)n2)cc1	-20%	-5	-1	21	-3%	2%
